About 83,000 compounds went through this panel and 20% of them were active in at least one assay; those are over-represented in the sample as a whole.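 Note: values are percent growth. 100 is the growth of untreated cells, values between 100 and 0 indicate rising inhibition; between -100 and 0 indicates cell death.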 Unmarked numbers belong to inactive results. Calls of active or inactive are those of the source. Rule for the calls: active = growth percent below 10; inactive = the rest.

Among the test systems are T-47D breast; SW-620 colon; MCF7 breast; HCT-116 colon; HCC-2998 colon; KM12 colon; MDA-MB-435 melanoma; BT-549 breast.
What all share (assay): NCI-60 one-dose screen, 48 h (100 = growth as untreated, 0 = no growth, -100 = all killed)
What all share (conditions): 10 µM

For the compound `Cc1cn(-c2cc(F)cc(NC(=O)c3ccc(C)c(Nc4nccc(-c5cccnc5)n4)c3)c2)cn1`, the growth was 3.22% (active) in the test on T-47D breast; 40.5% with SW-620 colon; 16.8% in the test with MCF7 breast; 6.97% (active) with HCT-116 colon; 101% in the test on HCC-2998 colon; 15.6% in the test with KM12 colon.

With `N#Cc1cnn(C(=O)c2nn(-c3ccc(Cl)cc3)cc2O)c1N`, the growth with T-47D breast is 3.29% (active); in the test on MDA-MB-435 melanoma, 19.1%; in the test on SW-620 colon it was 38%; in the test with MCF7 breast, 10.9%; in the test on HCT-116 colon, 6.75% (active); with HCC-2998 colon it was 11.9%. The growth with KM12 colon is 19.1%.

`COc1ccc(C(=O)c2cc3c(OC)c(OC)c(OC)cc3[nH]2)cc1`: the growth is 34.9% with T-47D breast; -0.263% (active) with MDA-MB-435 melanoma; 33.9% in the test with SW-620 colon; 20.4% with MCF7 breast; 28.1% in the test on HCT-116 colon; 51.3% in the test with HCC-2998 colon. Further, the growth in the test with KM12 colon is 12.6%.

`CN(C)CCCOc1cccc(NC2=C(Cl)C(=O)C(Nc3cccc(OCCCN(C)C)c3)=C(Cl)C2=O)c1`: the growth in the test on T-47D breast is -44% (active); with MDA-MB-435 melanoma, -65.5% (active); in the test on MCF7 breast it was -38.3% (active); with HCT-116 colon, -88.7% (active); in the test on HCC-2998 colon, 14%; with KM12 colon, 13.9%.

Turning to `O=C(CCCNC(=O)c1nc(-c2ccccc2)n(-c2ccccc2)n1)NO`, the growth with BT-549 breast is 106%; in the test with MDA-MB-435 melanoma it was 109%; in the test with SW-620 colon it was 106%; in the test on MCF7 breast it was 92%; in the test with HCT-116 colon, 85.6%; in the test with HCC-2998 colon, 98.9%. Besides, the growth in the test on KM12 colon was 110%.

In the case of `O=C(CC(CC(=O)c1ccccc1)c1ccccc1O)c1ccccc1`, the growth is 83% in the test with T-47D breast; 99.1% in the test on MDA-MB-435 melanoma; 96.7% with SW-620 colon; 89.3% in the test on MCF7 breast; 88.5% in the test on HCT-116 colon; 105% in the test on HCC-2998 colon. Further, the growth with KM12 colon was 99.8%.

On to `O=C(CN1CCN(C(=O)c2ccccc2)CC1)Nc1ccccc1SCc1ccccc1`, for which the growth in the test on T-47D breast is 37.7%; with MDA-MB-435 melanoma, 94.3%; in the test on MCF7 breast it was 86.4%; in the test with HCT-116 colon, 85.5%; with HCC-2998 colon, 93.6%; in the test with KM12 colon, 84.2%.

With `O=C1c2ccccc2C(=O)c2c1ccc(C(Br)Br)c2Cl`, the growth in the test on T-47D breast is 22.7%; with MDA-MB-435 melanoma, 60%; with SW-620 colon, -23.4% (active); in the test with MCF7 breast, 2.06% (active); in the test on HCT-116 colon, -62.7% (active); in the test with HCC-2998 colon, 87.4%. For the same compound, the growth with KM12 colon is 47.5%.

As to `COc1cc2c(Nc3ccc(S(N)(=O)=O)cc3)ncnc2c(OC)c1OC`, the growth in the test with BT-549 breast is 126%; in the test on MDA-MB-435 melanoma it was 105%; with SW-620 colon, 95.7%; with MCF7 breast it was 96.6%; in the test with HCT-116 colon, 108%; in the test on HCC-2998 colon, 98.4%. For the same compound, the growth in the test with KM12 colon is 99.2%.

As for `NC1=CC(=O)C(=O)c2cccnc21`, the growth is 86% in the test on BT-549 breast; -82.8% (active) in the test on MDA-MB-435 melanoma; 73.8% in the test with SW-620 colon; 52.5% in the test with MCF7 breast; 86.6% with HCT-116 colon; 83% in the test with HCC-2998 colon. The growth in the test with KM12 colon is 76.7%.

With `O=C(COc1cccc(/C=C2\CSc3ccccc3C2=O)c1)c1ccc(Cl)cc1`, the growth was 57.8% with T-47D breast; -14.8% (active) in the test with MDA-MB-435 melanoma; -89.2% (active) in the test with MCF7 breast; -57.8% (active) in the test on HCT-116 colon; -80.3% (active) in the test with KM12 colon.

Take `COc1ccc2c(c1)C(=O)/C(=C/c1cccc(OCC(=O)c3ccc([N+](=O)[O-])cc3)c1)CO2`: the growth in the test on T-47D breast was 50.3%; in the test with MDA-MB-435 melanoma, 24.4%; in the test on SW-620 colon it was -89% (active); with MCF7 breast it was -35.9% (active); in the test on HCT-116 colon it was -74.2% (active); in the test on KM12 colon it was -87.9% (active).

`CCN(CC)CCCC(Nc1c2ccc(Cl)cc2nc2ccc(OC)cc12)c1ccc(F)cc1` (stereo not drawn): the growth with BT-549 breast was 81.5%; with MDA-MB-435 melanoma, -86.9% (active); in the test with SW-620 colon, -53.9% (active); with MCF7 breast it was -62.9% (active); in the test on HCT-116 colon, -41% (active); with HCC-2998 colon, -85% (active). In the test with KM12 colon, the growth was 14.7%.

`Cc1c2c(nn1C(=O)c1nn(-c3ccc(Cl)cc3)cc1O)-c1ccccc1CC2`: the growth with T-47D breast was 1.65% (active); with MDA-MB-435 melanoma it was 34.3%; in the test on SW-620 colon, 32.4%; in the test with HCT-116 colon, 7.08% (active); in the test on HCC-2998 colon, 9.3% (active); in the test with KM12 colon it was 29.5%.

Turning to `COc1ccc(-c2onc(N)c2-c2cc(OC)c3c(c2)OCO3)cc1`, the growth in the test with T-47D breast is 19.3%; with MDA-MB-435 melanoma it was -24.1% (active); with SW-620 colon, 16.8%; with MCF7 breast, 8.88% (active); in the test on HCT-116 colon, 15.5%; in the test on HCC-2998 colon it was 52.1%. Further, the growth in the test with KM12 colon was 21.8%.

On to `CCN(CC)CCOc1cccc2c1C(=O)c1ccccc1C2=O`, for which the growth in the test with T-47D breast was 107%; with MDA-MB-435 melanoma it was 100%; with SW-620 colon, 87.6%; in the test on MCF7 breast, 92.1%; with HCT-116 colon, 70.4%; with HCC-2998 colon, 102%. In addition, the growth in the test on KM12 colon was 98%.

`C=CCn1c(SCC(=O)Nc2ccc(C(=O)/C=C/c3ccc(OC)cc3)cc2)nnc1-c1ccc(OC)c(OC)c1`: the growth was 75.8% with BT-549 breast; 86.7% in the test with MDA-MB-435 melanoma; 97.2% in the test on SW-620 colon; 43.5% in the test with MCF7 breast; 55.5% with HCT-116 colon; 94.6% in the test on HCC-2998 colon. In the test on KM12 colon, the growth was 87.9%.

For `C1CN(CC2CCC(CN3CCOCC3)O2)CCO1` (stereo not drawn), the growth was 81.5% in the test on T-47D breast; 104% in the test with MDA-MB-435 melanoma; 53.2% with MCF7 breast; 89% in the test with HCT-116 colon; 102% in the test on HCC-2998 colon; 105% in the test on KM12 colon.
